Measured values from publication PMC5540273 (PLoS ONE, 2017).

tested on: KIT; settings: concentration: 1 μM, replicates: in singlicate; n = 1
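Also: KINOMEscan kinase panel screen.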

Compound	%Inh [%]
CCn1c(-c2ccoc2)nc2cnccc21 [SB-733887]	5
Nc1nc(-c2ccccc2F)c(-c2ccnc3ccccc23)s1 [GW560459]	9
COc1cc(Nc2ccnc3ccc(C(F)(F)F)cc23)cc(OC)c1OC [GW577382]	19
COC(=O)c1c(-c2ccccc2)c2cc(Br)ccc2c(=O)n1Cc1ccc(S(C)(=O)=O)cc1	54
O=C(Nc1n[nH]c2nc(-c3ccccc3)c(Cl)cc12)C1CC1 [SB-734909]	51
Nc1nc(N)c2nc(-c3ccccc3)[nH]c2n1 [SKF-12778]	21
Cc1c(Cn2c(C)nn3c(=O)cc(N4CCO[C@H](C)C4)nc23)cccc1C(F)(F)F [GSK2373690]	13
COc1cccc(C2=C(Nc3cccc(C(=O)O)c3)C(=O)NC2=O)c1 [SB-390770]	0
CCCNC(=O)Nc1ccc(Oc2ncnc3ccn(C)c23)cc1	89
Cc1ccc(-c2ccc3c(ccc4sc5c(c43)NC[C@@H](C)N=C5N(C)C)n2)cn1	0
CN1C(=O)C(Nc2cc(Cl)c(O)c(Cl)c2)=C(c2ccc(Cl)cc2)C1=O [SB-404321]	0
COc1cc(Nc2nccc(N3CCC(NC(=O)C4COc5ccccc5O4)C3)n2)cc(OC)c1OC (centres unmarked) [GSK1379761]	22
COc1ccc(-c2coc3ccc(-c4nnc(SCc5cccc(C#N)c5)o4)cc23)cc1	21
COc1cc(Nc2nccc(N3CCC(NC(=O)C(C)c4ccc(Cl)cc4)C3)n2)cc(OC)c1OC (centres unmarked) [GSK1379757]	2
